Source: PubChem
MbtI inh – MbtI salicylate synthase inhibition. purified MbtI enzyme, fluorescence intensity read-out. inhibition, % (test concentration not listed). 100,000 tested, 0.89% active. AID 493033; in the data active = inhibition mostly above about 56%, no sharp cut-off; inactive = mostly below about 77%
Polio RdRp inh – poliovirus RNA polymerase inhibition; P03300; poliovirus polymerase elongation, fluorescence polarization; stronger effect = lower value; % elongation, % (compound at 16.7 µg/mL); 150,000 tested, 0.66% active; AID 588519; in the data active = % elongation below about 90%
Target sequence (P03300 1749-2209 limits assumed): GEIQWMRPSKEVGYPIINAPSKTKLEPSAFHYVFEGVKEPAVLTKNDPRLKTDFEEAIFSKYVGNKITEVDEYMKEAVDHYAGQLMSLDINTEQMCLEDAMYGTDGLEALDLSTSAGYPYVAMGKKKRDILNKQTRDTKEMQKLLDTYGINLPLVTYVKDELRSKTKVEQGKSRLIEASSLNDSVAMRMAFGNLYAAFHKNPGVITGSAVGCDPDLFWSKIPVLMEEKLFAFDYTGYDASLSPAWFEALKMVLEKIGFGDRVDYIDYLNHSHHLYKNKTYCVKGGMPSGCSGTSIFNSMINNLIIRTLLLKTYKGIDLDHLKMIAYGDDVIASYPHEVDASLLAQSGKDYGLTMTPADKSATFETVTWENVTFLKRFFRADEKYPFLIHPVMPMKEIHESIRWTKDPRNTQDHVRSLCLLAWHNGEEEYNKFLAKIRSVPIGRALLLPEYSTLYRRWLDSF
AID504770 – growth inhibitors of E. coli YBA685 in a screen for V. cholerae RctB (chromosome II replication) inhibitors | E. coli YBA685 rctB-dependent plasmid, OD600 growth, 3 h; stronger effect = lower value | z-score (concentration not given with the values) | 130,000 tested, 0.27% active | AID 504770; in the data active = z-score below about -2, passing the limit was not always enough
Mtb MenB inh – blocks the Mycobacterium tuberculosis MenB enzyme; AID 540299; inhibition, % (test concentration not listed); MenB enzyme assay, absorbance read-out; P9WNP5; 100,000 tested, 0.43% active; in the data active = inhibition above about 21%, passing the limit was not always enough
The depositor's hits bear a star; ! = a repeat was not active. This is a sample that favours compounds with a hit; in the whole collection about 1.4% have one here.

O=C(CSc1nnc(-c2ccco2)o1)OCc1cc(=O)n2c(n1)sc1ccccc12 was read as MbtI inh 28, AID504770 1.8 and Mtb MenB inh -28.
Screening COc1ccc(Cc2nn3c(Cc4ccccc4)nnc3s2)cc1 returned MbtI inh 93*, Polio RdRp inh 96, AID504770 0.2 and Mtb MenB inh -37.
For COc1ccc2c(c1)Cc1sc(NC(=O)c3ccc(OC)c(Br)c3)nc1-2 the results were MbtI inh -7, Polio RdRp inh 87*, AID504770 0.25 and Mtb MenB inh -3.
`O=C(N/N=C/c1ccco1)C1CN(S(=O)(=O)c2ccccc2)CCN1S(=O)(=O)c1ccccc1` (centres undefined) gave MbtI inh 84*, Polio RdRp inh 102, AID504770 -1.2 and Mtb MenB inh -32.
Cc1ccc(C2=NN=C(NC(=O)CSc3nnc(C)s3)SC2)cc1 was read as MbtI inh 84*, Polio RdRp inh 99, AID504770 -0.8 and Mtb MenB inh 8.
Screening CCCN1C(=O)/C(=C/c2ccc(C)o2)NC1=S returned MbtI inh 63*, Polio RdRp inh 101, AID504770 -0.1 and Mtb MenB inh -74.
CCOC(=O)/C(C#N)=C1\CC2CCC1(C)C2(C)C (centres undefined) was read as MbtI inh 84*, Polio RdRp inh 98, AID504770 0.35 and Mtb MenB inh 21.
ON=C1CC2C3C/C(=N\O)C4C3CC2C14 (centres undefined) was read as MbtI inh 3, Polio RdRp inh 104, AID504770 -0.65 and Mtb MenB inh -34.
`Cc1c(C(=O)NNc2ncnc3sc4c(c23)CCCC4)oc2ccccc12` gave MbtI inh -5, Polio RdRp inh 104, AID504770 -4.2* and Mtb MenB inh -21.
Screening S=C(NCCN1CCOCC1)Nc1ccccc1 returned MbtI inh -1, Polio RdRp inh 106, AID504770 -1.9 and Mtb MenB inh -14.
`O=c1c(=Nc2ccccc2O)c(=O)c2ccccc12` gave Polio RdRp inh 95, AID504770 -0.9 and Mtb MenB inh -8.
Screening COc1ccc(C(=S)N2CCCC2)cc1OC returned MbtI inh 6, Polio RdRp inh 101, AID504770 0.15 and Mtb MenB inh 1.
COc1ccccc1NC(=O)CSc1nnc(N)s1 was read as Polio RdRp inh 83*.
For CCOc1ccc(NC(=O)N2CCC(CN3CCC(C)CC3)CC2)cc1 the results were Polio RdRp inh 102.
For CC(C)CN(C(=O)c1ccncc1)c1nc2ccccc2s1 the results were MbtI inh 71*, Polio RdRp inh 87*, AID504770 -0.55 and Mtb MenB inh -7.
`O=C(O)CCSc1n[nH]c(=S)s1` gave MbtI inh 64, Polio RdRp inh 97, AID504770 0.3 and Mtb MenB inh -18.
`CSC(SC)=C(C#N)S(C)(=O)=O` gave MbtI inh 68*, Polio RdRp inh 101, AID504770 -1.1 and Mtb MenB inh 18.
`COc1ccc(C(=O)N2c3ccccc3CC2C)cc1` (centres undefined) gave MbtI inh 2, Polio RdRp inh 101, AID504770 0.6 and Mtb MenB inh 32*.
N=C1C(c2nc3ccccc3s2)=C(O)CN1N1C(=O)c2ccccc2C1=O was read as MbtI inh 54, Polio RdRp inh 89*, AID504770 -0.05 and Mtb MenB inh 0.
Screening CC(C)Cn1c(=S)[nH]c2cc(Cl)ccc21 returned MbtI inh 85*, Polio RdRp inh 78*, AID504770 -0.55 and Mtb MenB inh -27.
Cc1ccc(C2=Nn3c(nnc3C3CCCCC3)SC2C)cc1 (centres undefined) was read as MbtI inh 50, Polio RdRp inh 96, AID504770 0.9 and Mtb MenB inh -25.
`N#CCc1nc(-c2cccc(Cl)c2)n[nH]1` gave MbtI inh 74*, Polio RdRp inh 101, AID504770 0.85 and Mtb MenB inh 12.
For O=C(Cn1ncc2c(=O)oc3ccccc3c21)NCC1(c2ccccc2)CCCC1 the results were AID504770 2.
`CCn1c2ccccc2c2nc(C)sc21` gave Polio RdRp inh 107, AID504770 -0.55 and Mtb MenB inh -2.
`COc1cccc(NC(=O)Cn2sc3ccccc3c2=O)c1` gave MbtI inh 98, Polio RdRp inh 105, AID504770 -2.5* and Mtb MenB inh -62.
Screening O=C1c2ccccc2C(=O)N1CCCc1nn2c(-c3cccnc3)nnc2s1 returned MbtI inh 64*, Polio RdRp inh 105, AID504770 -0.65 and Mtb MenB inh -17.
For O=C(/C=C/c1ccco1)Nc1ccc2ccccc2c1 the results were MbtI inh 78, Polio RdRp inh 104, AID504770 0.45 and Mtb MenB inh -25.
`N#CSc1c(Cl)nc2sccn12` gave MbtI inh 65*, Polio RdRp inh 85* and AID504770 -4.3*.
Screening Cc1ccccc1Oc1ccc(CN)cc1 returned MbtI inh 0, Polio RdRp inh 102, AID504770 -0.4 and Mtb MenB inh -44.
COC(CNC(=O)c1cc2c(s1)-c1ccccc1OC2)OC was read as MbtI inh 104, Polio RdRp inh 100, AID504770 0.2 and Mtb MenB inh -6.
`N#Cc1oc2ccccc2c1NC(=O)CSc1nnc(-c2ccccc2)n1Cc1ccco1` gave MbtI inh 84, AID504770 -0.7 and Mtb MenB inh 39*.
Screening COc1ccccc1N1CCN(C(=O)c2ccc[nH]c2=S)CC1 returned MbtI inh 81*, Polio RdRp inh 101, AID504770 1.4 and Mtb MenB inh -36.
For COC(=O)c1cc(C)sc1N the results were MbtI inh 95*, Polio RdRp inh 100, AID504770 -1.6 and Mtb MenB inh 8.
c1ccc2oc(SCCSc3nc4ccccc4o3)nc2c1 was read as Polio RdRp inh 106, AID504770 0 and Mtb MenB inh -1.
For Cc1sc2c(c1C)C(O)=C(C(=O)Nc1ccc(Cl)cc1)S(=O)(=O)N2C the results were MbtI inh 15, Polio RdRp inh 105, AID504770 -1.1 and Mtb MenB inh -1.
For Cc1cc(C)nc(/N=C(/N)N2CCCCC2)n1 the results were MbtI inh 2, Polio RdRp inh 103, AID504770 2.5 and Mtb MenB inh -7.
For COC(=O)c1[nH]c(CN2C(=O)c3ccccc3S2(=O)=O)c(C(=O)OC)c1C the results were MbtI inh -3, Polio RdRp inh 102, AID504770 -0.6 and Mtb MenB inh -16.
`O=C(CCC(=O)c1ccc(F)cc1)c1ccc(F)cc1` gave MbtI inh -13, Polio RdRp inh 105, AID504770 -0.25 and Mtb MenB inh 3.
`CC(C)(C)C(=O)Nc1cc(C(F)(F)F)cc(C(F)(F)F)c1` gave AID504770 -0.55.
`CC1=C(O)C(=O)C=C2C1=CC=C1[C@@]2(C)CC[C@@]2(C)[C@@H]3C[C@](C)(C(=O)O)CC[C@]3(C)CC[C@]12C` gave MbtI inh 103*, Polio RdRp inh 102, AID504770 0.7 and Mtb MenB inh 12.
For O=C1C=CC(=O)N1Cc1ccccc1 the results were MbtI inh -13, Polio RdRp inh 103, AID504770 -2.5* and Mtb MenB inh -3.
Screening CCOC(=O)CSc1nn(C)c(=S)s1 returned MbtI inh 25 and AID504770 1.2.
For Cc1sc2nc[nH]c(=S)c2c1C the results were MbtI inh 57*!, Polio RdRp inh 100, AID504770 -0.8 and Mtb MenB inh -65.
